# Records with an inconclusive call do not appear. Active and inactive are the calls of the source. Unless noted, calls come from the whole dose curve.
# Assays:
# [1] = molecular target: Cytochrome P450 2D6 (Homo sapiens) (UniProt P10635); test: Cytochrome P450 family 2 subfamily D member 6 (CYP2D6) small molecule antagonists: luciferase biochemical (cell-free) qHTS assay (AID 1645840; active = well fitted curve in the direction sought with a large enough effect in the repeat runs; an effect the other way counts as inactive or inconclusive; note: nearly all actives have a fitted effect of over 55% in size; note: potency is the fitted concentration of half-maximal effect; for activity change, negative = inhibition: % is set by controls: 0 for no effect and ±100 for the full control effect)
# Cytochrome P450 2D6 (Homo sapiens), sequence (P10635 whole entry, looked up): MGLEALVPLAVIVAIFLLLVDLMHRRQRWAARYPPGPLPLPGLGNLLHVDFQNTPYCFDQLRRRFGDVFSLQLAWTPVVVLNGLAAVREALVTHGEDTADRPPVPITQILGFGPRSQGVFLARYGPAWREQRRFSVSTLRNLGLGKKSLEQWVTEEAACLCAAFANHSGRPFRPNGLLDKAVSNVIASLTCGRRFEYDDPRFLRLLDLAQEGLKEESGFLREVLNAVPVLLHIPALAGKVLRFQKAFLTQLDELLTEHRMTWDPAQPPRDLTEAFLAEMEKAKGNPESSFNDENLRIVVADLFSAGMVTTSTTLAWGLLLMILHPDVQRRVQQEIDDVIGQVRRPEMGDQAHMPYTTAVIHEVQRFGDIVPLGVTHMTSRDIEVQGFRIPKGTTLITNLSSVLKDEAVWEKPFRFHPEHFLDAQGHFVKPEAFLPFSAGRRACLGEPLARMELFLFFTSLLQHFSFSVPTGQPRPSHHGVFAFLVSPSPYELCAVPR
# Method in brief: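 P450-Glo luminescent screen: recombinant CYP2D6 enzyme–proluciferin substrate mix preincubated with compound 10 min at room temperature, then NADPH regeneration added for 1 h at room temperature. Detection reagent added for 20 min; luciferin light read as relative luminescence units.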
# [2] = Confirmatory qHTS to identify inhibitors of SARS-CoV-2 cell entry (AID 1645844); note: nearly all actives have a fitted effect of over 45% in size; note: potency is the fitted concentration of half-maximal effect
# Method in brief: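 HEK293-ACE2 cells (Expi293F stably expressing human ACE2) were pretreated with compounds for 1 hr at 37C, then infected with MLV-based particles carrying Wuhan-Hu-1 spike (C-terminal 19-aa truncation). Luciferase luminescence read after 48 hr; normalized to spike PP (100%) and bald PP (0%).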
# [3] = Cytotoxicity counterscreen for inhibitors of SARS-CoV-2 cell entry (AID 1645845); settings: outcome: dose series up to 57.1 µM unless noted; note: % is set by controls: 0 for no effect and ±100 for the full control effect; nearly all actives have a fitted effect of over 50% in size
# Method in brief: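 Expi293F/hACE2 cells seeded overnight; cpd pin-transferred in DMSO, 1 h preincubation, + media, 48 h 37 C 5% CO2; ATPLite 1step luminescence; normalized to cells and no cells.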
# [4] = Primary qHTS to identify inhibitors of SARS-CoV-2 cell entry (AID 1645846); settings: SARS-CoV-2 pseudovirus cell entry assay, luminescence; activity change, negative = inhibition: at 57.1 µM (top of the series) unless noted; note: nearly all actives have a fitted effect of over 45% in size
# Method in brief: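 Inhibition of spike-mediated entry was scored in human ACE2-transfected Expi293F cells. Particles were MLV-pseudotyped with Wuhan-Hu-1 S carrying a 19-aa C-terminal deletion; signal was luciferase after two days, scaled between spike PP and fusion-protein-free PP.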
# [5] = VSVG counterscreen qHTS to identify inhibitors of SARS-CoV-2 cell entry (AID 1645847); note: nearly all actives have a fitted effect of over 65% in size; note: potency is the fitted concentration of half-maximal effect; for activity change, negative = inhibition: % is set by controls: 0 for no effect and ±100 for the full control effect
# Method in brief: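 Luminescence from a luciferase reporter, normalised to bald particle and VSV-G pseudotyped particle wells, is the read-out. Cells are HEK293 expressing human ACE2, exposed to compound 1 h before a 48 h particle infection at 37 °C.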
# [6] = molecular target: Cytochrome P450 3A4 (Homo sapiens) (UniProt P08684); test: qHTS Assay for Inhibitors and Substrates of Cytochrome P450 3A4 (AID 884; active = well fitted curve in the direction sought with a large enough effect; an effect the other way counts as inactive or inconclusive; note: % is set by controls: 0 for no effect and ±100 for the full control effect; nearly all actives have a fitted effect of over 50% in size)
# Cytochrome P450 3A4 (Homo sapiens), sequence (P08684 whole entry, looked up): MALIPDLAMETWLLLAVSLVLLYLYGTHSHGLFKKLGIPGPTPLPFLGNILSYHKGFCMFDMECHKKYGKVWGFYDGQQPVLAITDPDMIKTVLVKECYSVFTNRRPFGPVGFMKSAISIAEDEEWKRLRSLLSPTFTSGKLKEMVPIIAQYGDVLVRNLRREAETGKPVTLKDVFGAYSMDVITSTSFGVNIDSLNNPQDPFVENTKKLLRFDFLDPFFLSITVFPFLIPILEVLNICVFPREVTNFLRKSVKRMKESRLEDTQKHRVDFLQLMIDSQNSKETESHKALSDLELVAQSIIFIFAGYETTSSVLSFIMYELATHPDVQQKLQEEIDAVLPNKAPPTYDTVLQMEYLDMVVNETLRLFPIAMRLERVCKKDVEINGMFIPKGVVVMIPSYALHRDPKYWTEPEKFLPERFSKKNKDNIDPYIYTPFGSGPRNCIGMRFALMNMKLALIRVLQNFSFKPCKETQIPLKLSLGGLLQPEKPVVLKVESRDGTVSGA
# Method in brief: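 20 nM human CYP3A4 with 25 uM Luciferin-PPXE (at KM) in 200 mM KPO4, preincubated 10 min with compound; NADPH regeneration started a 60 min RT reaction. Luciferin detected by luminescence, normalized to 57 uM ketoconazole as full inhibition.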
# [7] = Confirmation and Secondary Assay for Modulators of Hemoglobin Beta Chain Splicing at IVS2 705 locus (AID 930; active = well fitted curve in the direction sought with a large enough effect; an effect the other way counts as inactive or inconclusive;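 note: HeLa cells stably expressing the EGFP-705 splicing reporter; GFP fluorescence per well restored by corrected splicing of the IVS2-705 intron in EGFP; % of control where 0% means no effect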)
# Method in brief: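 Splice-correction reporter: EGFP cDNA split by beta-globin intron 2 bearing the 705 mutation, stably in HeLa. Compound incubation 2 days, 37C; fluorescent objects 5-250 µm summed per well.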
# [8] = qHTS Assay for Lipid Storage Modulators (AID 1519); settings: Drosophila S3 cells, BODIPY lipid droplet/cell ratio, laser cytometry, cells loaded with oleic acid; for activity change, negative = inhibition: % is set by controls: 0 for no effect and ±100 for the full control effect
# Method in brief: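 Cells seeded at 5,000 per well were treated with compounds over a concentration series and loaded with oleic acid (400 uM, as added). Lipid droplet fluorescence (488 nm excitation, 500-530 nm channel) was read by laser-scanning cytometry and normalized to 20 uM Triacsin C.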
# [9] = Confirmation and Secondary Assay for Modulators of Hemoglobin Beta Chain Splicing at IVS2 654 locus (AID 910; active = well fitted curve in the direction sought with a large enough effect; an effect the other way counts as inactive or inconclusive;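 note: per-well total GFP intensity by laser scanning cytometry after 2-day treatment; % of control where 0% means no effect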)
# Method in brief: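 HeLa cells stably carrying EGFP interrupted by mutant beta-globin IVS2-654 intron (CMV-driven) were treated with compound for 2 days at 37C; corrected splicing was scored as total peak GFP intensity per well (488 nm excitation, 500-520 nm emission).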
# [10] = molecular target: Cytochrome P450 3A4 (Homo sapiens) (UniProt P08684); test: qHTS Assay for Activators of Cytochrome P450 3A4 (AID 885; active = well fitted curve in the direction sought with a large enough effect; an effect the other way counts as inactive or inconclusive; note: nearly all actives have a fitted effect of over 65% in size)
# Method in brief: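 Quantitative HTS format: compounds preincubated with 20nM human CYP3A4 and Luciferin-PPXE substrate at KM, reaction started by NADPH regeneration, stopped after 60 min, luciferase luminescence read 20 min later.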
# [11] = molecular target: Alpha-galactosidase (Coffea arabica) (UniProt Q42656); test: Counterscreen for Glucocerebrosidase Inhibitors: qHTS Assay for Coffee Bean alpha-Galactosidase at pH 4.5 (AID 957; active = well fitted curve in the direction sought with a large enough effect; an effect the other way counts as inactive or inconclusive;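 note: plate controls were enzyme alone for no effect and no enzyme for full effect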)
# Alpha-galactosidase (Coffea arabica), sequence (Q42656 whole entry, looked up): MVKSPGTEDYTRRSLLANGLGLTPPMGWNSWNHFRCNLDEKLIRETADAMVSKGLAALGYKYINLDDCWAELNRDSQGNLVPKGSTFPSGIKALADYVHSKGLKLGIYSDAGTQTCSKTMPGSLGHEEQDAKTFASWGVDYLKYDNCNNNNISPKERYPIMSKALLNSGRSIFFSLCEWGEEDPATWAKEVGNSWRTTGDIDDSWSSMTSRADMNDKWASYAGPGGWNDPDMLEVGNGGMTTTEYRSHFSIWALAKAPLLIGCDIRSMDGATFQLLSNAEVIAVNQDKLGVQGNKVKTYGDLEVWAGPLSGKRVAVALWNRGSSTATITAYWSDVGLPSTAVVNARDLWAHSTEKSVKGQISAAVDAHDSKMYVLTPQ
# Method in brief: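 Coffee bean enzyme (2 nM) with 80 uM 4-methylumbelliferyl alpha-D-galactopyranoside in 50 mM citric acid, 0.005% Tween-20, pH 4.5, 20 min at room temperature; compounds 0.7 nM–77 uM. Stopped at pH 10, fluorescence 365/440 nm; AC50 from Hill fits.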
# [12] = molecular target: Alpha-galactosidase (Coffea arabica) (UniProt Q42656); test: Counterscreen for Glucocerebrosidase Inhibitors: qHTS Assay for Coffee Bean alpha-Galactosidase at pH 5.9 (AID 998; active = well fitted curve in the direction sought with a large enough effect; an effect the other way counts as inactive or inconclusive;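 note: plate controls were uninhibited enzyme for no effect and no-enzyme basal signal for full effect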)
# Method in brief: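 Green coffee bean enzyme (2 nM final) was incubated with compounds (0.7 nM–77 uM) and 4-methylumbelliferyl alpha-D-galactopyranoside (80 uM) in citrate buffer pH 5.9, 20 min at room temperature. High-pH stop; fluorescence 365/440 nm; AC50 from Hill fits.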
# [13] = molecular target: Ubiquitin carboxyl-terminal hydrolase 1 (Homo sapiens) (UniProt O94782); test: Inhibitors of USP1/UAF1: Pilot qHTS (AID 504865; active = well fitted curve in the direction sought with a large enough effect; an effect the other way counts as inactive or inconclusive;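 note: rhodamine fluorescence freed from ubiquitin-rhodamine substrate followed over time; top concentration of the series differs between compounds; % is set by controls: 0 for no effect and ±100 for the full control effect; nearly all actives have a fitted effect of over 35% in size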)
# Ubiquitin carboxyl-terminal hydrolase 1 (Homo sapiens), sequence (O94782 whole entry, looked up): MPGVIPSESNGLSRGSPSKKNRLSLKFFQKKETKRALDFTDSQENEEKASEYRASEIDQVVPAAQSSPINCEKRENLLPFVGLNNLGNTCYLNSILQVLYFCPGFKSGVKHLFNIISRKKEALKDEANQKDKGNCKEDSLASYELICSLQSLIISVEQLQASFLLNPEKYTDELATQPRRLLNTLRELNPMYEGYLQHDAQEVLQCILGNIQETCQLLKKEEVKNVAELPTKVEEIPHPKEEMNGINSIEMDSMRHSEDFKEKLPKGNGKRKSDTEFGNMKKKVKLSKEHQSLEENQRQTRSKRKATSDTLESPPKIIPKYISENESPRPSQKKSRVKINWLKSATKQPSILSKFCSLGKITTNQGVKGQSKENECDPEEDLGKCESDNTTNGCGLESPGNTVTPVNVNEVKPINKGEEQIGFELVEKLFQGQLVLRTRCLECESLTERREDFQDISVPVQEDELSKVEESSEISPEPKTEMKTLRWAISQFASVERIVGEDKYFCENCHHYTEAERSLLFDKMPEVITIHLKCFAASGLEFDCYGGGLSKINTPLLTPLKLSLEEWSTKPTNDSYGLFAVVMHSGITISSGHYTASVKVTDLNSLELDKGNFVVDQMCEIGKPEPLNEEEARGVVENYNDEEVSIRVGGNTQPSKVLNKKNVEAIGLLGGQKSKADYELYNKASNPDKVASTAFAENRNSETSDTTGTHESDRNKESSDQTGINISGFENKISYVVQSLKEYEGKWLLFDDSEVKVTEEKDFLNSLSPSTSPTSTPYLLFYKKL
# Method in brief: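 In 50mM HEPES pH 7.8 containing 0.5mM EDTA, 1mM TCEP, 0.1 mg/ml BSA and 0.01% Tween-20, 1nM USP1/UAF1 is exposed to compound for 15 min, then Ub-Rho (150nM final) is added and fluorescence is read over time.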
# [14] = measured here: cell count channel max response
# [15] = measured here: lipid channel max response
smiles,measurement,setting,value
CCN=C1Nc2ccc(Cl)cc2C(C)(c2ccccc2)O1 (stereo not given),Potency,[1],10700 nM (active)
O=C(c1ccc(Nc2nc(C3CC3)cn3c(-c4cn[nH]c4)cnc23)c(F)c1)N1CCOCC1,Potency,[2],3410 nM (active)
same,Potency,[3],inactive
same,"activity change, negative = inhibition",[4],-58.9%
same,Potency,[5],8570 nM (active)
CCCCCCC(C)OC(=O)COc1ccc(Cl)cc1Cl (stereo not given),Potency,[6],inactive
same,Potency,[7],inactive
same,"activity change, negative = inhibition",[8]; at 57.5 µM (top of the series),1.06% (inactive)
same,max response,[8]; [14],1.5%
same,max response,[8]; [15],2.82%
CCC(CO)NC(=O)C1C=C2c3cccc4[nH]cc(c34)CC2N(C)C1 (stereo not given),Potency,[9],inactive
same,"activity change, negative = inhibition",[8]; at 57.5 µM (top of the series),10.6% (inactive)
same,max response,[8]; [14],3.07%
same,max response,[8]; [15],18.5%
CCN(CC)N(O)N=O,Potency,[1],inactive
CCCCNc1ncc(-c2ccc(CN3CCOCC3)cn2)c(NC2CCC(O)CC2)n1 (stereo not given),Potency,[2],1050 nM (active)
same,Potency,[3],inactive
Nc1ncn[nH]1,Potency,[10],inactive
same,Potency,[9],inactive
same,"activity change, negative = inhibition",[8]; at 57.5 µM (top of the series),11.2% (inactive)
same,max response,[8]; [14],9.75%
same,max response,[8]; [15],23.5%
CC(=O)OC1CC(OC(C)=O)[C@]2(C)C(CC(OC(C)=O)[C@]3(C)C2CC[C@@]2(C)C(c4ccoc4)C(=O)C4O[C@]432)C1(C)C (stereo not given in full),Potency,[10],inactive
same,Potency,[9],inactive
same,Potency,[7],inactive
same,"activity change, negative = inhibition",[8]; at 57.5 µM (top of the series),-15.3% (inactive)
same,max response,[8]; [14],-13.1%
same,max response,[8]; [15],-24.4%
CCOC(=O)/C=C/[C@H](C[C@@H]1CCNC1=O)NC(=O)[C@@H](CC(=O)[C@@H](NC(=O)c1cc(C)on1)C(C)C)Cc1ccc(F)cc1,Potency,[1],inactive
CC(C)C[C@H]1C(=O)N2CCC[C@@H]2[C@]2(O)O[C@](NC(=O)[C@H]3C=C4c5cccc6[nH]c(Br)c(c56)C[C@H]4N(C)C3)(C(C)C)C(=O)N12,outcome,[11],inactive
same,outcome,[12],inactive
same,"activity change, negative = inhibition",[8]; at 25.7 µM (top of the series),-0.675% (inactive)
same,max response,[8]; [14],-7.2%
same,max response,[8]; [15],-5.42%
CC(C)n1c(=O)cc(N[C@@H](C)c2ccccc2)[nH]c1=O,Potency,[2],inactive
same,Potency,[3],inactive
same,"activity change, negative = inhibition",[4],-96.7%
same,Potency,[5],inactive
CC1CC[C@@]2(OC1)OC1C(O)C3C4CC[C@H]5CC(O[C@@H]6O[C@@H](CO)[C@H](OC7OC(CO)C(O)C(OC8OCC(O)C(O)[C@H]8O)[C@@H]7O[C@@H]7OC(CO)[C@H](O)[C@@H](O[C@@H]8OC(CO)C(O)C(O)C8O)C7O)C(O)C6O)C(O)C[C@]5(C)C4CC[C@]3(C)C1C2C (stereo not given in full),Potency,[10],inactive
same,Potency,[9],inactive
same,Potency,[7],inactive
same,"activity change, negative = inhibition",[8]; at 57.5 µM (top of the series),-0.601% (inactive)
same,max response,[8]; [14],-28.8%
same,max response,[8]; [15],-26%
CC(=O)Oc1ccc(Cl)c2cccnc12,Potency,[6],inactive
same,Potency,[9],inactive
same,Potency,[7],inactive
same,Potency,[13],inactive
same,Potency,[1],inactive
CC[C@@]1(O)C(=O)OCc2c1cc1n(c2=O)Cc2c-1nc1ccccc1c2CCNC(C)C,Potency,[2],5.4 nM (active)
same,"activity change, negative = cytotoxicity",[3],-47.2% [at 5.25 µM] (inactive)
same,"activity change, negative = inhibition",[4],-96.8% [at 5.25 µM]
same,Potency,[5],6.1 nM (active)
COc1cc(OC)c(/C=C/S(=O)(=O)Cc2ccc(OC)c(OP(=O)(O)O)c2)c(OC)c1,Potency,[2],17.5 nM (active)
same,Potency,[3],inactive
same,"activity change, negative = inhibition",[4],-77.7%
same,Potency,[5],39.3 nM (active)
Nc1ccn([C@@H]2C(F)=C(CO)[C@@H](O)[C@H]2O)c(=O)n1,Potency,[2],1520 nM (active)
same,Potency,[3],inactive
same,"activity change, negative = inhibition",[4],-76.2%
same,Potency,[5],3040 nM (active)
CS[C@H]1SC[C@@H]2C(=O)N(C)[C@H](C(C)C)C(=O)OC[C@H](NC(=O)c3cnc4ccccc4n3)C(=O)N[C@H](C)C(=O)N(C)[C@H]1C(=O)N(C)[C@H](C(C)C)C(=O)OC[C@H](NC(=O)c1cnc3ccccc3n1)C(=O)N[C@H](C)C(=O)N2C,Potency,[2],8.6 nM (active)
same,Potency,[3],inactive
same,"activity change, negative = inhibition",[4],-94.2%
same,Potency,[5],7.6 nM (active)
NC(N)=NN=Cc1c(Cl)cccc1Cl,outcome,[11],inactive
same,outcome,[12],inactive
same,"activity change, negative = inhibition",[8]; at 25.7 µM (top of the series),-2.38% (inactive)
same,max response,[8]; [14],-4.82%
same,max response,[8]; [15],-7.49%

# — PubChem BioAssay (NCATS)
